The list is not random: actives were taken first. Their share in the collection is about 12%.
Pf growth 96h: Primary qHTS for delayed death inhibitors of the malarial parasite plastid, 96 hour incubation; P. falciparum luciferase reporter growth, 96 h; Potency, µM (top dose mostly 28.7 µM), inactives show at the top dose activity change, negative = inhibition, hits mostly inhibitors; actives 6.9% (n = 320,000); AID 504834, 2011; further: on the % scale 0 is the no-effect control and ±100 the full control effect
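Luminescence readout: decreased luciferase signal marks inhibited growth of reporter-expressing P. falciparum in infected red cells (2% hematocrit, 0.05% parasitemia final), exposed to compound two generations (96 h, 37 C, 5% CO2).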
AmpC inh no detg: qHTS Inhibitors of AmpC Beta-Lactamase (assay without detergent). Potency, µM (titrated, usually from 57.1 µM), inactives show at the highest dose activity change, negative = inhibition, hits mostly inhibitors. P00811. actives 0.52% (n = 330,000). AmpC nitrocefin hydrolysis, absorbance 480 nm, 0.0001% Triton;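 further: plate controls were no compound for no effect and no enzyme for full effect; nearly all actives have a fitted effect of over 20% in size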
Target sequence (P00811 whole entry, looked up): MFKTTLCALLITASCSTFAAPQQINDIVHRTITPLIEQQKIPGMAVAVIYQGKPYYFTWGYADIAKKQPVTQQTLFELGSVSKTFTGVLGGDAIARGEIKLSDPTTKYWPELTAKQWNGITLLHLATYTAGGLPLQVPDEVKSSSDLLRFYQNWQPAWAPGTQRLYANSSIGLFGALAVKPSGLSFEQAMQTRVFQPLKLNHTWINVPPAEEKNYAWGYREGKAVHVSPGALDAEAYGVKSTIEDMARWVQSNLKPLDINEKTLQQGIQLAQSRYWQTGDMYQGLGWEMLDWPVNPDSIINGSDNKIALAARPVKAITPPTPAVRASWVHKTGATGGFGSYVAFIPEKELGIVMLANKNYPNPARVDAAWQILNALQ
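20 mM phosphate pH 7.0 + 0.01% (detergent screen) or 0.0001% Triton X-100; 5.3 nM AmpC reagent; cpd preinc 15 min RT; nitrocefin (800 uM stock) to start; A480 q20 s × 4 min; Activity was normalised to no-enzyme and no-compound control wells.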
Sm TGR block: qHTS Assay for the Inhibitors of Schistosoma Mansoni Peroxiredoxins. purified TGR, DTNB reduction, TNB absorbance 405 nm. actives 3% (n = 360,000). AID 485364, 2010. Schistosoma mansoni thioredoxin glutathione reductase (TGR), Q962Y6. Potency, µM (titrated, usually from 114 µM), for the others: at the top dose activity change, negative = inhibition, actives largely listed as inhibitors; further: on the % scale 0 is the no-effect control and ±100 the full control effect; nearly all actives have a fitted effect of over 60% in size
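First, TGR (20 nM dispensed) and NADPH were mixed with compound. Second, a 15 min room-temperature incubation followed. Third, further NADPH and then DTNB were added to start the reaction. Finally, TNB absorbance was monitored kinetically.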
AmpC detergent: qHTS Inhibitors of AmpC Beta-Lactamase (assay with detergent) | P00811 | AmpC hydrolysis of nitrocefin, absorbance 480 nm, 0.01% Triton | Potency, µM (titrated, usually from 114 µM), for inactives: top-dose activity change, negative = inhibition, hits mostly inhibitors | actives 0.041% (n = 370,000) | AID 485294, 2010;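 further: 0% = no-compound wells and -100% = no-enzyme wells; nearly all actives have a fitted effect of over 25% in size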
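AmpC (5.3 nM in the dispensed reagent) in 20 mM phosphate pH 7.0 with 0.01% (detergent screen) or 0.0001% Triton X-100 was preincubated with compounds for 15 min at room temperature. Nitrocefin was then added from an 800 uM solution, and hydrolysis was followed at 480 nm.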
SARS PLpro yeast: qHTS of Yeast-based Assay for SARS-CoV PLP; S. cerevisiae expressing SARS-CoV PLpro, growth rescue; Potency, µM (titrated, usually from 32.9 µM), without a hit: at the top dose activity, positive = growth rescue, actives largely listed as activators; actives 0.19% (n = 330,000); AID 485353, 2010; calls by dose curve; further: 0% is about no effect; nearly all actives have a fitted effect of over 55% in size
Pf growth 48h: Primary qHTS for delayed death inhibitors of the malarial parasite plastid, 48 hour incubation. P. falciparum luciferase growth in erythrocytes, 48 h. Potency, µM (top dose mostly 28.7 µM), for inactives: at the top dose activity change, negative = inhibition, usual class: inhibitors. AID 504832, 2011. actives 5.9% (n = 310,000); further: on the % scale 0 is the no-effect control and ±100 the full control effect
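Luminescence readout; reporter = integrated firefly luciferase in P. falciparum. RBC culture at 2% hematocrit, 0.1% parasitemia final, 37 C/5% CO2; decreased signal taken as growth inhibition.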
An asterisk follows results filed as active; ! = not confirmed by another sample; [ ] = remark or other dose. Unless noted, the call rests on the fitted dose curve; in most records, active means well fitted curve in the direction sought with a large enough effect; inconclusive means small, poorly fitted or top-dose-only effect, or another doubt; inactive means no such curve, though single readings can be large; an effect the other way counts as inactive or inconclusive. Potency means the concentration at half of the fitted maximal effect.

Results for CCCSC(=O)N(CC)CC(=O)Nc1c(CC)cccc1CC ?
AmpC inh no detg: -2.8%; Sm TGR block: 22.9%; AmpC detergent: 4.1%; SARS PLpro yeast: 7.0%; Pf growth 48h: 4.6%

Results for Cn1c(=O)c(C(=O)Nc2ccccn2)c(O)c2ccccc21 ?
Pf growth 96h: 10.4µM*; AmpC inh no detg: 13.6%; Sm TGR block: -9.5%; AmpC detergent: -6.5%; SARS PLpro yeast: -2.7%; Pf growth 48h: 150.8%

How did COc1ccc(OCCNc2cc(N3CCOCC3)ccc2[N+](=O)[O-])cc1 do in these assays?
Pf growth 96h: inconclusive; AmpC inh no detg: -17.2%; Sm TGR block: 4.7%; AmpC detergent: 2.0%; SARS PLpro yeast: -7.7%; Pf growth 48h: -15.4%

How did CCOc1cc(C)c(-c2onc(C(F)(F)F)c2-c2csc(C)n2)c(O)c1 do in these assays?
Pf growth 96h: 1.85µM*; AmpC inh no detg: -13.7%; Sm TGR block: 13.9%; AmpC detergent: -13.4%; SARS PLpro yeast: -41.4%; Pf growth 48h: 1.65µM*

Results for c1ccc(-c2noc(C34CC5CC(CC(C5)C3)C4)n2)nc1 ?
Pf growth 96h: -0.9%; AmpC inh no detg: 1.6%; Sm TGR block: -21.7%; AmpC detergent: -0.4%; SARS PLpro yeast: 1.3%; Pf growth 48h: inconclusive

Results for Cc1ccc(S(=O)(=O)Cn2nnnc2C(C)N2CCN(C(=O)c3ccco3)CC2)cc1 (centres undefined) ?
Pf growth 96h: 5.22µM*; AmpC inh no detg: 53.6%; Sm TGR block: 44.7µM*; AmpC detergent: -13.1%; SARS PLpro yeast: 4.5%; Pf growth 48h: 10.4µM*

How did Fc1ccc(-c2cc(-c3nc(-c4cccc(Cl)c4)no3)[nH]n2)cc1 do in these assays?
Sm TGR block: 5.2%; AmpC detergent: -6.3%

Results for Fc1cccc(/C=N/Nc2cc(N3CCOCC3)ncn2)c1 ?
Pf growth 96h: 2.33µM*; AmpC inh no detg: -16.2%; Sm TGR block: -5.3%; AmpC detergent: -2.6%; SARS PLpro yeast: 2.82µM*; Pf growth 48h: 146.9%

What do the screens show for `O=C(Nc1cccc(C(F)(F)F)c1)c1ccc2nc(-c3ccco3)c(-c3ccco3)nc2c1`?
AmpC inh no detg: -52.7%; Sm TGR block: 3.55µM*; AmpC detergent: -7.1%; SARS PLpro yeast: 0.0%; Pf growth 48h: inconclusive

What do the screens show for `CC(C)Nc1nc2ccccc2c(=O)[nH]1`?
Pf growth 96h: 10.4µM*; AmpC inh no detg: -6.2%; Sm TGR block: 14.3%; AmpC detergent: -3.9%; SARS PLpro yeast: -1.1%; Pf growth 48h: -14.0%

Results for CCOc1ccc(-c2cn3nc(CC(C)C)sc3n2)cc1 ?
Sm TGR block: -3.0%; AmpC detergent: 8.7%

What do the screens show for `O=C(NCCN1CCOCC1)c1cc(-c2ccccc2)on1`?
AmpC inh no detg: -11.6%; Sm TGR block: 4.4%; AmpC detergent: 0.1%; SARS PLpro yeast: -0.9%; Pf growth 48h: 58.6%

How did CCOc1ccc(CNC(=O)NS(=O)(=O)c2ccc(OC)cc2)cc1 do in these assays?
Pf growth 96h: 2.94µM*; AmpC inh no detg: -10.4%; Sm TGR block: 0.0%; AmpC detergent: -16.6%; SARS PLpro yeast: 6.3%; Pf growth 48h: 15.2%

How did O=C(NC(=S)Nc1cccc2ncccc12)c1ccccc1 do in these assays?
Pf growth 96h: inconclusive; AmpC inh no detg: -15.8%; Sm TGR block: 8.91µM*; AmpC detergent: inconclusive; SARS PLpro yeast: 2.5%; Pf growth 48h: inactive

Results for C#CCOCCOCCOCCNc1nc(N2CCN(C(=O)[C@H](CCCN=C(N)N)n3cc(C(N)[C@@H](C)CC)nn3)CC2)nc(N2CCN(C(=O)[C@H](CCC(=O)O)n3cc([C@@H](N)CO)nn3)CC2)n1 (some centres undefined) ?
AmpC inh no detg: 19.0%; SARS PLpro yeast: -4.7%

What do the screens show for `Cc1cccn2c(=O)c3c(nc12)N1CCCCC1C1(C3)C(=O)N(C)C(=O)N(C)C1=O` (centres undefined)?
Pf growth 96h: 2.94µM*; AmpC inh no detg: -12.2%; Sm TGR block: -0.9%; AmpC detergent: 3.9%; SARS PLpro yeast: -2.2%; Pf growth 48h: inconclusive

What do the screens show for `CC(C)CNC(=O)C1=CC(c2ccc3c(c2)OCO3)=NS(=O)(=O)N1C`?
Sm TGR block: -5.0%; AmpC detergent: 19.5%

What do the screens show for `CC1CCN(C(=O)Cn2nnc(-c3cccs3)n2)CC1`?
Pf growth 96h: inconclusive; AmpC inh no detg: -10.5%; Sm TGR block: -1.2%; AmpC detergent: 6.6%; SARS PLpro yeast: -0.1%; Pf growth 48h: 202.4%

What do the screens show for `CCCN1C(=O)c2[nH]nc(-c3cc(Cl)c(C)cc3O)c2C1c1ccc(O)c(OC)c1` (centres undefined)?
Pf growth 96h: 10.4µM*; AmpC inh no detg: -22.3%; Sm TGR block: 7.0%; AmpC detergent: 1.7%; SARS PLpro yeast: 1.9%; Pf growth 48h: inconclusive

How did Fc1cccc(CSc2nc(NCCc3ccccc3)c3ccccc3n2)c1 do in these assays?
Sm TGR block: 1.0%; AmpC detergent: -3.4%

What do the screens show for `CCOc1ccccc1N1CCN(c2nc3ccccc3nc2C(C#N)C(=O)OC(C)C)CC1` (centres undefined)?
Pf growth 96h: inconclusive; AmpC inh no detg: -37.4%; Sm TGR block: 4.6%; AmpC detergent: -0.2%; SARS PLpro yeast: -0.7%; Pf growth 48h: -10.9%

Results for COc1ccc2c(c1)Cc1sc(NC(=O)c3cccs3)nc1-2 ?
Pf growth 96h: -10.4%; AmpC inh no detg: -32.8%; Sm TGR block: 0.6%; AmpC detergent: 1.7%; SARS PLpro yeast: -17.2%; Pf growth 48h: 5.86µM*

Results for CC(=O)c1ccccc1NC(=O)COC(=O)Cc1cccc(C(F)(F)F)c1 ?
Pf growth 96h: -20.7%; AmpC inh no detg: 4.6%; Sm TGR block: 0.7%; AmpC detergent: -13.0%; SARS PLpro yeast: 0.7%; Pf growth 48h: -14.7%

Results for COc1ccccc1NC(=O)c1c(NC(=O)Cc2ccccc2)sc2c1CCC(C(C)(C)C)C2 (centres undefined) ?
Sm TGR block: 6.4%; AmpC detergent: 6.4%

What do the screens show for `O=C(CN1CCN(Cc2ccc(F)cc2)CC1)Nc1nc2ccccc2s1`?
Pf growth 96h: inconclusive; AmpC inh no detg: 72.3%; Sm TGR block: -12.7%; AmpC detergent: -17.0%; SARS PLpro yeast: -6.5%; Pf growth 48h: -20.1%
